# Screening data as filed in PubChem BioAssay.
# Hits are enriched below; roughly 19% of the tested compounds scored in any of these assays.
# TDP1 inh = TDP1 (human) enzyme inhibition; Q9NUW8; recombinant TDP1, AlphaScreen DNA substrate cleavage; Potency, µM (top dose mostly 130 µM), for the others: at the highest dose activity change, negative = inhibition, hits mostly inhibitors; 0.28% of 350,000 active; AID 485290; further: potency means the concentration at half of the fitted maximal effect; on the % scale 0 is the no-effect control and ±100 the full control effect; nearly all actives have a fitted effect of over 40% in size
# Target sequence (Q9NUW8 whole entry, looked up): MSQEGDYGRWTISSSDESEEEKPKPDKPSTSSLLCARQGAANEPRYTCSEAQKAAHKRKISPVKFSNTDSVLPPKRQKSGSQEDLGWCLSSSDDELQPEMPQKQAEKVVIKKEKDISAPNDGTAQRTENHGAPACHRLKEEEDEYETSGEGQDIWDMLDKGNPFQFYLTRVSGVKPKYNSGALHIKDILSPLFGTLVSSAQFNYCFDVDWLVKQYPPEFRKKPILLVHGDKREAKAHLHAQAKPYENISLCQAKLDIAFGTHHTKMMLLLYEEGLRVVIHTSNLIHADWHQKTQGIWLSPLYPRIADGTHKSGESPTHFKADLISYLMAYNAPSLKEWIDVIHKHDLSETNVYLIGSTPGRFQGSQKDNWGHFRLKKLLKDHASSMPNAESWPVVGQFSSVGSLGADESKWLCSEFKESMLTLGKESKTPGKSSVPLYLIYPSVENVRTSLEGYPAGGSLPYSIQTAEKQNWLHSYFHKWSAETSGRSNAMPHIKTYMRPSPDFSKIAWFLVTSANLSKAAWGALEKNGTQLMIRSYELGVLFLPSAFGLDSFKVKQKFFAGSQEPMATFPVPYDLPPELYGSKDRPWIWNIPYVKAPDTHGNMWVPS
#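 E. coli-derived human Tdp1, 1 nM final. Cpd preinc 15 min RT; substrate 15 nM final, 5 min RT; AS bead mix 10 ug/ml final, 10 min RT. Signal loss = tyrosine-FITC cleavage. No-enzyme wells = max signal.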
# TGFb SMAD3 inh = blocks TGF-b signaling; HepG2 CAGA-GFP TGF-b/SMAD3 reporter, GFP fluorescence, 18 h; TGF-beta stimulated, 500 pg/mL final; Potency, µM (doses to about 46.1 µM), for the others: at the highest dose activity, negative = inhibition, most hits filed as inhibitors; 1.2% of 410,000 active; further: potency means the concentration at half of the fitted maximal effect; on the % scale 0 is the no-effect control and ±100 the full control effect; nearly all actives have a fitted effect of over 65% in size
#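 Cell-based qHTS in HEPG2 carrying a CAGA-GFP Smad reporter; compounds added before 500 pg/mL final TGF-beta, 18 h incubation at 37 degrees C, GFP fluorescence quantified per cell by imaging cytometry.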
# HepG2 viability = kills HepG2 cells in TGF-b inhibitor counter-screen. AID 588856. HepG2 CAGA-GFP viability, ATP luminescence, 18 h. Potency, µM (series often up to 46.1 µM), for inactives: at the highest dose activity change, negative = cytotoxicity, usual class: cytotoxic. 0.76% of 410,000 active; further: potency means the concentration at half of the fitted maximal effect
#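 HepG2 CAGA-GFP cells (1000/well, DMEM with 1% FBS) received compound, then TGF-beta at 500 pg/mL final, and were incubated 18 hours at 37 degrees C. Viability was read by CellTiter-Glo luminescence. Media-only wells were set as complete cell-killing and DMSO as no toxicity.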
# IL1B secr inh = inflammasome signaling inhibition, IL-1 beta readout | THP-1 LPS/ATP IL-1B secretion, AlphaLISA, 16 h; hits give low values | activity change, % at 57.5 µM | 4.7% of 360,000 active | AID 743279; in the data active means activity change below about -50%; inconclusive means mostly about -30% to -49%; further: on the % scale 0 is the no-effect control and ±100 the full control effect
#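 Secreted IL-1B measured by AlphaLISA bead assay after 16 h compound exposure of THP-1 cells; compounds (final up to 57.5 uM) added 1 h before LPS (250 ng/mL) and ATP (1.25 mM) stimulation; lower signal means less secretion.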
# DT40 TDP1 CPT = DT40-hTDP1 cell growth loss with CPT; Potency, µM (series often up to 46.2 µM), for the others: at the highest dose activity change, negative = growth inhibition, most hits filed as inhibitors; 12% of 420,000 active; chicken DT40 Tdp1-/-;hTDP1 cells + 20 nM CPT, ATP luminescence, 48 h; further: potency means the concentration at half of the fitted maximal effect; on the % scale 0 is the no-effect control and ±100 the full control effect; nearly all actives have a fitted effect of over 55% in size
#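 Chicken DT40 Tdp1-/- cells complemented with human TDP1, 400 cells/well, exposed to compounds plus 20 nM camptothecin for at least 48 h at 37 C; viability read as ATP content by CellTiter-Glo luminescence.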
# DT40 TDP1 no CPT = qHTS for Inhibitors of human tyrosyl-DNA phosphodiesterase 1 (TDP1): qHTS in cells in absence of CPT; Potency, µM (titrated, usually from 46.2 µM), without a hit: top-dose activity change, negative = growth inhibition, hits mostly inhibitors; DT40 Tdp1-/- hTDP1 cells, no CPT, ATP luminescence, 48 h; AID 686978, 2013; 15% of 420,000 active; further: potency means the concentration at half of the fitted maximal effect; on the % scale 0 is the no-effect control and ±100 the full control effect; nearly all actives have a fitted effect of over 55% in size
#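 Seeded 400 DT40-hTDP1 cells/well (vehicle DMSO, no 20 nM CPT); pinned compounds; ≥48 hr at 37 °C; CellTiter-Glo luminescence as viability measure.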
# * marks the source's active call; other numbers are inactive results; ? = inconclusive; / = no result given; [ ] = remark or other dose. Unless noted, the call rests on the fitted dose curve; in most records, active means well fitted curve in the direction sought with a large enough effect; inconclusive means small, poorly fitted or top-dose-only effect, or another doubt; inactive means no such curve, though single readings can be large; an effect the other way counts as inactive or inconclusive.
SMILES,TDP1 inh,TGFb SMAD3 inh,HepG2 viability,IL1B secr inh,DT40 TDP1 CPT,DT40 TDP1 no CPT
CCCCOc1ccc(C(=O)NCC(=O)NCC(c2ccc(F)cc2)N2CCOCC2)cc1 (centres undefined),/,-11%,-19%,-14,?,?
CC1=C(C)C(O)N(Cc2ccccc2)C1=O (centres undefined),2%,8%,-2%,8,-4%,2%
FC(F)(F)c1cnc(N2CCN(C(=S)NCc3ccccc3)CC2)c(Cl)c1,-5%,?,-29%,-93*,?,21µM*
CCC1CCc2sc(C(=O)NCC(c3ccc(OC)cc3)N3CCOCC3)cc2C1 (centres undefined),2%,?,-4%,-17,23µM*,13µM*
O=C(/C=C/c1ccccc1)Nc1ccc(Br)cn1,0%,5%,0%,0,2.3µM*,2.3µM*
CN(C)S(=O)(=O)N1CCC(Oc2ccc(C(=O)NC3Cc4ccccc4C3)cc2)CC1,6%,?,-30%,17,?,16µM*
COc1cccc(NC(=O)C(Sc2nnc(Nc3ccccc3C)s2)c2ccccc2)c1 (centres undefined),3%,?,1%,-51*,16µM*,21µM*
Cc1ccc(S(=O)(=O)N2CCN(c3nc(-c4cccs4)nc(C)c3C)CC2)cc1,/,1%,-14%,/,10%,8%
CC1(C(=O)Nc2cnc3ccccc3c2)CCN1Cc1ccc(-c2ccccc2)o1 (centres undefined),/,?,-26%,-22,?,16µM*
O=C1NC(=S)N(C(=O)c2ccc(F)cc2)/C1=C/c1ccccc1,1%,?,-43%,-16,23µM*,13µM*
Cc1cc(C)cc(N(CC(=O)O)S(=O)(=O)c2c(C)noc2C)c1,-5%,0%,-1%,24,-14%,-7%
COc1ccc(C(=O)NCCCNc2nc3cc(C)cc(C)c3cc2C#N)cc1,/,-3%,0%,33,?,21µM*
COc1ccc(NC2C[C@H]3CCCC(=O)N4CC[C@@H](C2)[C@@H]34)cc1 (some centres undefined),4%,/,/,/,/,/
CCn1cc([N+](=O)[O-])c(C(=O)N2N=C(c3ccc(OC)cc3OC)CC2c2ccccc2O)n1 (centres undefined),3%,?,-25%,-2,?,15µM*
O=C(Nc1cccc(C(F)(F)F)c1)Oc1ccc(Cl)c2cccnc12,8%,7.1µM*,14µM*,-102*,23µM*,18µM*
c1ccc(N2CCN(c3ccccc3)C2c2ccncc2)cc1,7%,-12%,-12%,-69*,-27%,-24%
CCc1nnc2c3ccccc3nc(N3CCN(c4cc(C)ccc4C)CC3)n12,4%,-14%,-2%,/,?,1.3µM*
CC#CCN(CC#CC)S(=O)(=O)c1ccc(S(=O)(=O)N2CCOCC2)cc1,4%,-21%,1%,8,?,16µM*
CC(C)CC(N)c1csc(Nc2ccc(C(=O)NCCCO)cn2)n1 (centres undefined),/,16%,-25%,-13,?,?
O=C(O)c1ccccc1-c1ccccc1C(=O)Nc1ccc2c(c1)C(O)c1ccccc1-2 (centres undefined),/,-9%,-14%,9,2%,-1%
COc1cccc(-c2nc3ccc(C(=O)NC(C)Cc4cccnc4)cc3o2)c1 (centres undefined),/,3%,0%,?,9.2µM*,?
COc1ccc(-c2c(-c3ccc(OC)c(C)c3O)n[nH]c2C)cc1,3%,14µM*,-65%,?,?,?
COc1ccc(/C=C/C(=O)Nc2nc3n(n2)C(c2ccc(F)cc2)C=C(c2ccccc2)N3)cc1 (centres undefined),0%,48%,-64%,/,5.2µM*,3.7µM*
CCCSc1nc2sc3c(c2c(=O)[nH]1)CC(C)CC3 (centres undefined),8%,30%,1%,11,?,16µM*
CCOc1ccc(CCN2C(=O)C(=O)N([C@@H](CC(C)C)CN3CCC[C@@H]3CN3C(=O)C(=O)NC[C@@H]3CC(C)C)C[C@@H]2Cc2ccccc2)cc1,/,20µM*,-2%,0,?,?
SMILES,TDP1 inh,TGFb SMAD3 inh,HepG2 viability,IL1B secr inh,DT40 TDP1 CPT,DT40 TDP1 no CPT
COc1ccc(NC(=O)N2CCN3CCCCC3C2)cc1OC (centres undefined),3%,4%,14%,/,1%,-1%
COc1ccc(CC(=O)Nc2ccc(-c3nc4ccccc4s3)c(C)c2)cc1OC,-6%,-1%,-17%,/,?,26µM*
CCc1cccc(C)c1NC(=O)Cn1ccn(-c2ccc(F)cc2)c(=O)c1=O,3%,-7%,-9%,/,10%,7%
CCOC(=O)N/N=C1/C[C@@H](O)[C@@H](O)[C@@H]2[C@@H]3C(=O)N([C@@H](C)c4ccccc4)C(=O)[C@H]3CC[C@H]12,9%[21 µM],/,/,/,/,/
CCN(CCCNC(=O)C1CCC(=O)N1Cc1ccc(C)cc1)c1cccc(C)c1 (centres undefined),2%,14%,-28%,-4,13µM*,23µM*
COc1ccc(CCNC(=O)c2cc(-c3cc(C)cc(C)c3O)n[nH]2)cc1OC,7%,?,-13%,-24,?,?
OC(CNCCc1ccc(Cl)cc1)COc1ccc2ccccc2c1 (centres undefined),8%,?,-102%,-106*,?,?
Cc1ccc(C)c(Nc2nnc(-n3nc(C)cc3C)c3ccccc23)c1,-4%[12.3 µM],-18%,-9%,/,?,?
Cc1ccc(S(=O)(=O)Cc2ccc(C(=O)N3CCN(c4cc(C)ccc4C)CC3)o2)cc1,0%,-19%,3%,18,15µM*,12µM*
CCOC(=O)c1sc(NC(=O)CSC(=S)N2CCN(C)CC2)nc1C,7%,3%,4%,?,26µM*,18µM*
CO[C@@H]1COC(=O)[C@H]2CCCN2C(=O)[C@@H](C)COC(=O)C/C=C\[C@H]1C,8%[21 µM],/,/,/,/,/
CCCCn1c2nc3ccccc3nc2c2c(=O)n(C(C)CC)cnc21 (centres undefined),3%,-10%,2%,?,10µM*,23µM*
Cc1ccc(S(=O)(=O)N2CCCC2CNC(=O)c2ccccc2)cc1 (centres undefined),5%,-14%,-4%,11,?,-29%
